In paper PMC8384837, “Expanding the binding specificity for RNA recognition by a PUF domain”:
Changes are numbered by the printed parent chain.

What was measured:
Experiment in all cases: yeast three-hybrid, YBZ-1, SC-Leu-His + 0.5 mM 3-AT, 4 days
Settings in all cases: tags: N-Gal4 AD-HA kept; label: inside an RPR1-promoter hybrid RNA with tandem MS2 sites; ssRNA
PUM1 PUF domain R3-LYG = PUM1 PUF domain R3-LYG (Homo sapiens, UniProt Q14671 828-1176, C935L;R936Y;Q939G)
Method in brief: (§1)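 Matching RNA elements and Pumilio-1 PUF domain libraries, randomized at the three base-contacting residues of every repeat, were co-expressed from a centromeric plasmid in strain YBZ-1 (LexA–MS2 coat fusion, HIS3 reporter). The repeat regions were PCR-amplified and Illumina-sequenced from cells grown four days on SC-Leu (input) or SC-Leu-His + 0.5 mM 3-AT (selection). The interaction score is the log change in variant frequency from input to selection. It is computed in log2, with a pseudocount of 1 for absent variants.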

PUM1 PUF domain R3-RSC = PUM1 PUF domain R3-RSC (Homo sapiens, UniProt Q14671 828-1176, C935R;R936S;Q939C)
Method in brief: as §1

PUM1 PUF domain R4-MPG = PUM1 PUF domain R4-MPG (Homo sapiens, UniProt Q14671 828-1176, N971M;H972P;Q975G)
Method in brief: as §1

PUM1 PUF domain R3-MSN = PUM1 PUF domain R3-MSN (Homo sapiens, UniProt Q14671 828-1176, C935M;R936S;Q939N)
Method in brief: as §1

PUM1 PUF domain R1-RTE = PUM1 PUF domain R1-RTE (Homo sapiens, UniProt Q14671 828-1176, S863R;R864T;Q867E)
Method in brief: as §1

PUM1 PUF domain R4-VWK = PUM1 PUF domain R4-VWK (Homo sapiens, UniProt Q14671 828-1176, N971V;H972W;Q975K)
Method in brief: as §1

PUM1 PUF domain R5-RSI = PUM1 PUF domain R5-RSI (Homo sapiens, UniProt Q14671 828-1176, C1007R;R1008S;Q1011I)
Method in brief: as §1

PUM1 PUF domain R1-TSR = PUM1 PUF domain R1-TSR (Homo sapiens, UniProt Q14671 828-1176, S863T;R864S;Q867R)
Method in brief: as §1

PUM1 PUF domain R6-WYG = molecular target: T1, PUM1 PUF domain R6-WYG (Homo sapiens, UniProt Q14671 828-1176, N1043W;Q1047G)
T1 sequence: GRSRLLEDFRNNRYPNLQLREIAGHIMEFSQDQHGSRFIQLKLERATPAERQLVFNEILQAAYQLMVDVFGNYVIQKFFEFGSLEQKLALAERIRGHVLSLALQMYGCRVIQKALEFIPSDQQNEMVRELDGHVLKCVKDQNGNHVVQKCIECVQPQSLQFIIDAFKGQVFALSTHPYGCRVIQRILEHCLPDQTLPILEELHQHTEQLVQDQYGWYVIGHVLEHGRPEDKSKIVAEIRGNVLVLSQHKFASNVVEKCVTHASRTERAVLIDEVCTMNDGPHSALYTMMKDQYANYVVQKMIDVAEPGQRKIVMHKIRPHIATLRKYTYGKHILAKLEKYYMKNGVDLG
Method in brief: as §1

PUM1 PUF domain R2-GWD = PUM1 PUF domain R2-GWD (Homo sapiens, UniProt Q14671 828-1176, N899G;Y900W;Q903D)
Method in brief: as §1

PUM1 PUF domain R8-KHS = PUM1 PUF domain R8-KHS (Homo sapiens, UniProt Q14671 828-1176, N1122K;Y1123H;Q1126S)
Method in brief: as §1

PUM1 PUF domain R6-HFW = molecular target: T2, PUM1 PUF domain R6-HFW (Homo sapiens, UniProt Q14671 828-1176, N1043H;Y1044F;Q1047W)
T2 sequence: T1 sequence with W216H, Y217F, G220W
Method in brief: as §1

PUM1 PUF domain R8-LRR = PUM1 PUF domain R8-LRR (Homo sapiens, UniProt Q14671 828-1176, N1122L;Y1123R;Q1126R)
Method in brief: as §1

PUM1 PUF domain R6-RHG = molecular target: T3, PUM1 PUF domain R6-RHG (Homo sapiens, UniProt Q14671 828-1176, N1043R;Y1044H;Q1047G)
T3 sequence: T1 sequence with W216R, Y217H
Method in brief: as §1

GGCUAGAACUAGUGGAUCCCCCGGCGCCCGGCGGCUCGAGCCCGGGUAAGUGUAAUUAGUCUGCAUGCCGCCGGGCGCCAUGCCUGCAGGUCGACUCUAGAAAACAUG
binding signal (PUM1 PUF domain R3-LYG): 4.62 log2 enrichment (interaction score) | binding signal (PUM1 PUF domain R3-RSC): 3.04 log2 enrichment (interaction score)

GGCUAGAACUAGUGGAUCCCCCGGCGCCCGGCGGCUCGAGCCCGGGUAAGUGUAUAUAGUCUGCAUGCCGCCGGGCGCCAUGCCUGCAGGUCGACUCUAGAAAACAUG
binding signal (PUM1 PUF domain R4-MPG): 2.39 log2 enrichment (interaction score)

GGCUAGAACUAGUGGAUCCCCCGGCGCCCGGCGGCUCGAGCCCGGGUAAGUGUAAGUAGUCUGCAUGCCGCCGGGCGCCAUGCCUGCAGGUCGACUCUAGAAAACAUG
binding signal (PUM1 PUF domain R3-LYG): 6.19 log2 enrichment (interaction score) | binding signal (PUM1 PUF domain R3-MSN): 2.68 log2 enrichment (interaction score)

GGCUAGAACUAGUGGAUCCCCCGGCGCCCGGCGGCUCGAGCCCGGGUAAGUGUAAAUGGUCUGCAUGCCGCCGGGCGCCAUGCCUGCAGGUCGACUCUAGAAAACAUG
binding signal (PUM1 PUF domain R1-RTE): 0.93 log2 enrichment (interaction score)

GGCUAGAACUAGUGGAUCCCCCGGCGCCCGGCGGCUCGAGCCCGGGUAAGUGUACAUAGUCUGCAUGCCGCCGGGCGCCAUGCCUGCAGGUCGACUCUAGAAAACAUG
binding signal (PUM1 PUF domain R4-MPG): 2.9 log2 enrichment (interaction score) | binding signal (PUM1 PUF domain R4-VWK): 5.63 log2 enrichment (interaction score)

GGCUAGAACUAGUGGAUCCCCCGGCGCCCGGCGGCUCGAGCCCGGGUAAGUGUCAAUAGUCUGCAUGCCGCCGGGCGCCAUGCCUGCAGGUCGACUCUAGAAAACAUG
binding signal (PUM1 PUF domain R5-RSI): 2.24 log2 enrichment (interaction score)

GGCUAGAACUAGUGGAUCCCCCGGCGCCCGGCGGCUCGAGCCCGGGUAAGUGUAAAUCGUCUGCAUGCCGCCGGGCGCCAUGCCUGCAGGUCGACUCUAGAAAACAUG
binding signal (PUM1 PUF domain R1-TSR): 2.68 log2 enrichment (interaction score)

GGCUAGAACUAGUGGAUCCCCCGGCGCCCGGCGGCUCGAGCCCGGGUAAGUGUAAAUAGUCUGCAUGCCGCCGGGCGCCAUGCCUGCAGGUCGACUCUAGAAAACAUG
binding signal (PUM1 PUF domain R6-WYG): 3.19 log2 enrichment (interaction score) | binding signal (PUM1 PUF domain R2-GWD): 1.77 log2 enrichment (interaction score) | binding signal (PUM1 PUF domain R3-LYG): 2.65 log2 enrichment (interaction score) | binding signal (PUM1 PUF domain R8-KHS): 4.58 log2 enrichment (interaction score) | binding signal (PUM1 PUF domain R6-HFW): 3.2 log2 enrichment (interaction score) | binding signal (PUM1 PUF domain R8-LRR): 2.35 log2 enrichment (interaction score) | binding signal (PUM1 PUF domain R6-RHG): 2.33 log2 enrichment (interaction score)
